For assay [1], the system named is Wnt5a (protein binding on small-molecule microarray). Description: Wnt5a binders on small-molecule microarray, primary screen, biophysical, 635/667 nm fluorescence (AID 1142).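 Note: fluorescence read at 667 nm with signal to noise per printed feature.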 As to conditions: 635 nm fluorescence, higher = more signal.
The nature of assay [2]: cell viability in Huh7 cells, primary screen, cytotoxicity control for HCV replication inhibitor project, CellTiter-Glo luminescence, basal, 48 h (AID 1143).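 Note: Huh7 hepatoma cells carrying a hepatitis C replication reporter with no stimulus; test concentration not given here.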 As to conditions: Huh7 HCV replicon, higher = more signal, called active from +8 up or from −8 down. For orientation: ATP-based viability assays read luminescence as a measure of living cells.
Assay [3] can be described thus: P. aeruginosa biofilm formation inhibitors, primary screen, PAO1 strain, BacTiter-Glo luminescence, LB-PBS (AID 1144). As to conditions: 12 h, higher = more signal.
The nature of assay [4]: CREB reporter modulators without forskolin, primary screen, cell-based, PC12, CRE-LacZ reporter, unstimulated (AID 1145). As to conditions: no forskolin, luminescence, 4.5 h, higher = more signal, called active from +8 up or from −8 down.
The nature of assay [5]: CREB reporter modulators under forskolin, primary screen, cell-based, PC12, CRE-LacZ reporter, forskolin-stimulated (AID 1146).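 Note: PC12 cells with 6xCRE LacZ reporter stimulated by forskolin 10 µM; beta-galactosidase reporter signal reflecting CREB driven transcription.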 The following applies: luminescence, 4.5 h, higher = more signal, called active from +8 up or from −8 down.
Assay [6] concerns the target Streptavidin (Streptomyces avidinii) (UniProt P22629). Description: streptavidin binders on small-molecule microarray, primary screen, artefact control for SMM compound annotation, biophysical, 635/667 nm fluorescence (AID 1147).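 Note: signal reflects streptavidin binding to arrayed compounds as a control protein.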 The following applies: streptavidin binding, higher = more signal.
The nature of assay [7]: small-molecule binders of probe aInhba, primary screen, biochemical, small-molecule microarray, 635/667 nm fluorescence (AID 1148).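 Note: score merges 667nm spot fluorescence with signal-to-noise for antibody binding to printed compounds.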 The following applies: higher = more signal.
Assay [8] concerns the target Torsin-1A (Homo sapiens) (UniProt O14656). Description: torsin A binders from cell lysate, primary screen, small-molecule microarray, wild-type, 635/667 nm (AID 1149). The following applies: COS7 hTOR1A-WT lysate, 635 nm fluorescence, higher = more signal.
Assay [9] shares this target. As to the kind of experiment: small-molecule binders of mutant TOR1A in lysate, primary screen, cell lysate, small-molecule microarray, COS7 lysate, 635/667 nm fluorescence (AID 1150).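 Note: score pools 667 nm emission and signal to noise measuring lysate protein binding.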 The following applies: COS7 hTOR1A mutant lysate, 635 nm fluorescence, higher = more signal.
The test system of assay [10] is Sonic hedgehog protein (Shh). As to the kind of experiment: small-molecule binders of Shh protein, primary screen, biochemical, small-molecule microarray, 635/667 nm fluorescence (AID 1151).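 Note: Shh protein binding to compounds spotted on small-molecule microarray slides; score combines spot fluorescence intensity with signal-to-noise across triplicate slides.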 The following applies: small-molecule microarray binding, 635 nm fluorescence; higher = more signal.
The nature of assay [11]: E. coli DRC41 culture turbidity changes, primary screen, E. coli filamentation inducer project, strain DRC41, OD650, 48 h (AID 1152).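 Note: E. coli MC1000 strain DRC41 lacking acrAB efflux pump and sulA.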 The following applies: E. coli DRC41 (acrAB sulA), higher = more signal, called active from +8 up or from −8 down.
The nature of assay [12]: small-molecule binders of probe aLefty1, primary screen, biochemical, small-molecule microarray, 635/667 nm fluorescence (AID 1153).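 Note: score merges spot fluorescence with signal-to-noise ratio from the scanned slide images.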 The following applies: higher = more signal.
A short description of assay [13]: PSAC antagonists in infected red cells, primary screen, cell-based, P. falciparum Indochina, OD700, 1 h (AID 1154). The following applies: P. falciparum Indochina infected RBC osmotic lysis, higher = more signal, called active from +8 up or from −8 down.
Assay [14] in a line: PSAC antagonists in infected red cells, primary screen, cell-based, P. falciparum Indochina, OD700, 2 h (AID 1155).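 Note: lysis reports solute entry through the parasite surface anion channel PSAC; channel blockers reduce lysis of infected cells.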 As to conditions: P. falciparum Indochina infected erythrocytes, osmotic lysis OD700; higher = more signal, called active from +8 up or from −8 down.
The nature of assay [15]: osmotic lysis modulators in infected erythrocytes, primary screen, PSAC antagonist project, cell-based, P. falciparum Indochina, OD700, 3 h (AID 1156). The following applies: higher = more signal, called active from +8 up or from −8 down.
Assay [16] in a line: PSAC antagonists in infected red cells, primary screen, cell-based, P. falciparum Indochina, OD700, 18 h (AID 1157). The following applies: P. falciparum Indochina infected erythrocytes, osmotic lysis OD700, 18 h; higher = more signal, called active from +8 up or from −8 down.
Assay [17] is described as follows: modulators of S6 phosphorylation in cells, primary screen, cell-based, A549, cytoblot, luminescence, serum-stimulated (AID 1158).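 Note: serum-stimulated A549 lung adenocarcinoma cells; signal is phosphorylated S6 detected by cytoblot immunostaining with HRP secondary.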 The following applies: A549 phospho-S6 cytoblot, 5 h, higher = more signal.
Assay [18] concerns the target NADPH oxidase 2 (Homo sapiens) (UniProt P04839). Description: NOX2-dependent H2O2 signal modulators, primary screen, NOX inhibitor project, cell-based, HEK293-NOX2, PMA-stimulated, Amplex Red fluorescence (AID 1159). Note: test concentration not given here. As to conditions: 45 min, higher = more signal, called active from +8 up or from −8 down.
Assay [19] has as its target NADPH oxidase 4 (Homo sapiens) (UniProt Q9NPH5). As to the kind of experiment: NOX4-dependent H2O2 signal modulators, primary screen, NOX inhibitor project, cell-based, HEK293-NOX4, tetracycline-induced, Amplex Red fluorescence (AID 1160). As to conditions: 45 min, higher = more signal, called active from +8 up or from −8 down.
Assay [20] has as its target NADPH oxidase 5 (Homo sapiens) (UniProt Q96PH1). Description: NOX5-dependent H2O2 signal modulators, primary screen, NOX inhibitor project, cell-based, HEK293-NOX5, Amplex Red fluorescence (AID 1161). As to conditions: HEK293-NOX5, ionomycin, 45 min, higher = more signal.

Calls of active or inactive are those of the source. Unless noted, the rule behind the calls is not given here.

From PubChem BioAssay come the findings set out here.

Sequence of NADPH oxidase 2 (Homo sapiens) (P04839 whole entry, looked up): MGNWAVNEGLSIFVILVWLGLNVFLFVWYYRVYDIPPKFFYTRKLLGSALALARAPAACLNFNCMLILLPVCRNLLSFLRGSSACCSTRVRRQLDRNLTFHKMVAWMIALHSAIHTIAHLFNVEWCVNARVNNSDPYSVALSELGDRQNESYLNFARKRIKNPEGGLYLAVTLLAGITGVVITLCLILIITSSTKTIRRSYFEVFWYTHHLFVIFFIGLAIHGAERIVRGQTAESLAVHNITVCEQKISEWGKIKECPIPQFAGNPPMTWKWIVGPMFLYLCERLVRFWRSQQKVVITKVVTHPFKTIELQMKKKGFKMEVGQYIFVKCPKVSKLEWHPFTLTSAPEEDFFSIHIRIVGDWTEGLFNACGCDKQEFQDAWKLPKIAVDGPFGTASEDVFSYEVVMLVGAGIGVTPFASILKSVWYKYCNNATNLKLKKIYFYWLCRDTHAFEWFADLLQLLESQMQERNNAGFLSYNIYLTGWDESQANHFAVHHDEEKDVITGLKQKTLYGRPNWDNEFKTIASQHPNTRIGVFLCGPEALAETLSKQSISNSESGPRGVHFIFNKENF
Sequence of NADPH oxidase 4 (Homo sapiens) (Q9NPH5 whole entry, looked up): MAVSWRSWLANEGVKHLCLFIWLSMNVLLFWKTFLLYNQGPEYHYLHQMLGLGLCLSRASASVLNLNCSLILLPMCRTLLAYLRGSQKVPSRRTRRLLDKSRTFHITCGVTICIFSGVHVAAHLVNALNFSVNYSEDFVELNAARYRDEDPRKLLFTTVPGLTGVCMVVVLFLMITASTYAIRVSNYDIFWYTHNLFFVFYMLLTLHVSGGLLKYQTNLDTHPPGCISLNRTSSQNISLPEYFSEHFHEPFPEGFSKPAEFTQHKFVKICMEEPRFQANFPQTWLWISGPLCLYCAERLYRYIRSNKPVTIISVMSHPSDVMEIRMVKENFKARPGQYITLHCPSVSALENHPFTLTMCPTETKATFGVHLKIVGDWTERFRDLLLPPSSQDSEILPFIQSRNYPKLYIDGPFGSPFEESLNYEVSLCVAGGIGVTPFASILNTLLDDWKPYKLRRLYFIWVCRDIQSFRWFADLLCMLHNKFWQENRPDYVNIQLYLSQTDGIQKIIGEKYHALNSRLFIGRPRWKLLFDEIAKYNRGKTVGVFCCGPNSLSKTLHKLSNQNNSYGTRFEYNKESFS
Sequence of NADPH oxidase 5 (Homo sapiens) (Q96PH1 whole entry, looked up): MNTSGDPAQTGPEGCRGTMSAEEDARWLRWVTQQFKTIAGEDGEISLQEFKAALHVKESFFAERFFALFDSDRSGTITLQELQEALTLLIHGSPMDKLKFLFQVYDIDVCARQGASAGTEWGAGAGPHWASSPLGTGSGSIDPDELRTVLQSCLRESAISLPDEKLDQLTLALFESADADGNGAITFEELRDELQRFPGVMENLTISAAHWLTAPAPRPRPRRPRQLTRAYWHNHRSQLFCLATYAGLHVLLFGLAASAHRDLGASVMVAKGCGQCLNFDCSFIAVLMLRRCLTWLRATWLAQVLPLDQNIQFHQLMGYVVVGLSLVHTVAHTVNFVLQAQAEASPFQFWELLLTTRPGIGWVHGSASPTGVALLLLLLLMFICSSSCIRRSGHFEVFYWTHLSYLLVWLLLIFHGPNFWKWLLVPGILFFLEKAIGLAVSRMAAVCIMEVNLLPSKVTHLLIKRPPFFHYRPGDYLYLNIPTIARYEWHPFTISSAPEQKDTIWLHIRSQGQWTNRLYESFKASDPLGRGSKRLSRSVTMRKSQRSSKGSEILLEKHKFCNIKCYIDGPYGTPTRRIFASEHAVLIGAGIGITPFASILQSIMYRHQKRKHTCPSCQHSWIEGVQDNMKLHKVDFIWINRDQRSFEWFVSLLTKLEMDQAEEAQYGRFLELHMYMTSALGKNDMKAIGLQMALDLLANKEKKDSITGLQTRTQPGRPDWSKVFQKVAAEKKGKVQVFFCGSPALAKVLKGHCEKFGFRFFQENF
Sequence of Torsin-1A (Homo sapiens) (O14656 whole entry, looked up): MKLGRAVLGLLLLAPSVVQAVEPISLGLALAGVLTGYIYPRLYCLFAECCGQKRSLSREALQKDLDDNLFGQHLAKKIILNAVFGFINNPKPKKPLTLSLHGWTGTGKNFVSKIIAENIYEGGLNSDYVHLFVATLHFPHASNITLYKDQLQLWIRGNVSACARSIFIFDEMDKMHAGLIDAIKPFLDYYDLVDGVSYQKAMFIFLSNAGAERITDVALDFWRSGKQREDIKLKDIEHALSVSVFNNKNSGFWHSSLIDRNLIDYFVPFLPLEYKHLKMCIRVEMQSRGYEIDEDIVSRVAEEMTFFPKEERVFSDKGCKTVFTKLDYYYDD
Sequence of Streptavidin (Streptomyces avidinii) (P22629 whole entry, looked up): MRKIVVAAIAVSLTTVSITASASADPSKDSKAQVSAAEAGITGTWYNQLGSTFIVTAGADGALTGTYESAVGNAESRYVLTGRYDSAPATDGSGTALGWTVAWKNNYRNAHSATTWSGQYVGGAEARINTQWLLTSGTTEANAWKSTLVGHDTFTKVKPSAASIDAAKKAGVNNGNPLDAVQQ

In the case of `COCCOC(=O)N1C(=O)[C@@]2(c3cc(C#CC4(O)CCCCCC4)ccc31)[C@H](C(=O)N1CCN(c3ncccn3)CC1)[C@H]1C(=O)O[C@H](c3ccccc3)[C@H](c3ccccc3)N1[C@@H]2c1ccc(OCCO)cc1`, the composite z-score in assay [1] worked out at 0.495; in [6], 0.436; in assay [7], 0.303; with Torsin-1A (Homo sapiens) [8] it was 0.227; in the assay with Torsin-1A (Homo sapiens) [9] it was 0.425; in [10] it was 1.17. Moreover, the composite z-score in assay [12] is 0.485. Also, the z-score in assay [2] is -3.05 (inactive); in assay [3], 0.905 (inactive); in [4], -0.878 (inactive); in [5] it was -0.249 (inactive); in assay [11] it was 1.74 (inactive); in assay [13], 11.7 (active). Moreover, the z-score in assay [14] is 2.25 (inactive); in assay [15], 1.35 (inactive); in [16] it was 1.19 (inactive); in assay [17], 0.372; in assay [18] it was 1.69 (inactive); in assay [19] it was -0.754 (inactive). The compound also gave a z-score in [20] of 1.24.
In the case of `CCOC(=O)[C@H](Cc1ccccc1)NC(=O)CCC1CC(OC(=O)NCc2ccc3c(c2)OCO3)CC2(CCCC(COC(=O)NCC3CCCCC3)O2)O1` (stereo not given in full), the composite z-score in assay [1] was 0.0472; in assay [6], 0.592; in assay [7], -0.0289; in the assay with Torsin-1A (Homo sapiens) [8], -0.407; in the assay with Torsin-1A (Homo sapiens) [9], 0.538; in [10], 1.36. In assay [12], this compound gave a composite z-score of 0.171. The z-score is -0.734 (inactive) in assay [2]; -0.0126 (inactive) in assay [3]; -0.613 (inactive) in [4]; -0.177 (inactive) in assay [5]; -0.251 (inactive) in assay [11]; 0.732 (inactive) in assay [13]. Besides, the z-score in [14] was 0.45 (inactive); in assay [15], -0.235 (inactive); in assay [16] it was 0.297 (inactive); in [17], 0.236; in assay [18] it was 1.51 (inactive); in assay [19], 0.737 (inactive). Moreover, the z-score in [20] is 0.909.
Turning to `CO[C@@H]1COC(=O)[C@H](C)NC(=O)[C@@H](C)COC(=O)CCC[C@H]1C`, the composite z-score in assay [1] is -0.0361; in [6], -0.185; in [7], -0.128; in the assay with Torsin-1A (Homo sapiens) [8] it was 0.738; with Torsin-1A (Homo sapiens) [9], 0.462; in assay [10], 1.24. In addition, the composite z-score in assay [12] was 0.0291. Further, the z-score in assay [2] was -0.639 (inactive); in assay [3], 0.019 (inactive); in [4] it was 0.085 (inactive); in [5], 0.396 (inactive); in [11], 0.298 (inactive); in assay [13] it was 5.14 (inactive). Also, the z-score in [14] was 0.891 (inactive); in [15], 1.45 (inactive); in [16], 0.516 (inactive); in assay [17] it was -0.276; in [18], -0.869 (inactive); in [19], 0.0705 (inactive). In [20], this compound registered a z-score of -1.15.
Take `CCc1cc2c(nc1CC)CCN(CCC(C)=NO[C@@H](C)c1cc(-c3c(C)cc(C)cc3C)no1)C2`: the composite z-score is -0.0627 in assay [1]; 1.67 in [6]; -0.0762 in assay [7]; -0.233 with Torsin-1A (Homo sapiens) [8]; 0.0048 in the assay with Torsin-1A (Homo sapiens) [9]; 0.134 in assay [10]. Also, the composite z-score in [12] was -0.192. Besides, the z-score in assay [2] is -2.21 (inactive); in assay [3] it was -0.626 (inactive); in assay [4], 0.429 (inactive); in assay [5], 0.446 (inactive); in assay [11], 0.187 (inactive); in assay [13], 4.75 (inactive). Also, the z-score was 0.445 (inactive) in assay [14]; 1.41 (inactive) in [15]; 0.514 (inactive) in assay [16]; 0.549 in assay [17]; -2.21 (inactive) in assay [18]; -0.321 (inactive) in [19]. In addition, the z-score in assay [20] was -2.75.
